Results taken from publication PMC12136788.
Changes are numbered by the printed parent chain. In all, about 24,000 sequences were measured (“enrichment r”: median about 0.99, highest 2% from about 3.7 on). What follows is part of a selection rich in the highest values, with near analogues and random picks from the rest.

T1: UNK ZnF1-3 (human, UniProt Q9C0B0 31-174)
T1 sequence: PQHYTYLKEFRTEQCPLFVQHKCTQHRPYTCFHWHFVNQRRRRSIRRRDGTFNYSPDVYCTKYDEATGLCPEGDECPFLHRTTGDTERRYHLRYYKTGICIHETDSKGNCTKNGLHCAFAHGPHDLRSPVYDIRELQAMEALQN

B1: 132634964_132635084_86_5pUTR_ENSMUSG00000030750_ENSMUST00000033006|mouse|control|control (ssRNA)
RNA: GGGAGUUCUACAGUCCGACGAUCCCCGCCUCCAGGGCGGAGAGAUCGCCAGACUGGAGCUCCUACUGGUGGGCUACGCGCAUUCUCCCGCUCACCAGCGGAGUACUUCCGUUUUCCCCGCCCGCUCUGUUGCUAUGGCGCCUUCAACAGAGGAUUGAGCAUCA
B2: chr2:24222969:24222970:+_ENSG00000173960_ENST00000309033|hu_mus|FALSE|FALSE (ssRNA)
RNA: GGGAGUUCUACAGUCCGACGAUCAUUAAUGACACAGCUAUUUAAUGUCAUAUUGGCUAACUAAUAUUUGAAAAAUAGGUAUUUUUUUCUGAAUAGCCUGUUGAGAAAAAUGCACUGACCCUGGCUUAGAGCCAUGUCACUCUCCAACAGAGGAUUGAGCAUCA
B3: chr16:94664741:94664742:+_ENSMUSG00000040785_ENSMUST00000117648|mus_hu|mus_mus_mus_hu_False|48_78 (ssRNA)
RNA: GGGAGUUCUACAGUCCGACGAUCUGGUACUGAUCUUGGUAGCUGAUAUUCAGGAGAAAUGUUGGCCAAGGGUGUAUAUAUGCUGGUGAACUGCGACAAACCUGGUAACACGUUUAUGUAUGCUGGCGGUGUCUGGGUGAUAUCCAACAGAGGAUUGAGCAUCA
B4: 203421096_203421216_3307_3pUTR_ENSG00000204217_ENST00000374580|human|control|control (ssRNA)
RNA: GGGAGUUCUACAGUCCGACGAUCAGAUCCAGAGAAUUAGGCCUCUGUGCUCUUCUGGGCUUUGAUGGCCCAGGAUCUGCUGCUGUGCUUGGAACACCCUGUGCAAGAACAUCUUGUUCUGAACAUGGAUUGCUGUUGUUGUUACAACAGAGGAUUGAGCAUCA
B5: chr11:87793471:87793472:-_ENSMUSG00000020483_ENSMUST00000020775|mus_mus|mus_mus_mus_hu_False|88_98 (ssRNA)
RNA: GGGAGUUCUACAGUCCGACGAUCUGGACUUGAAAAUAAAAAAAAUAGCUAGAUUUCCCACCCCCCCACAUUGUCAACCCUACACGAGAGUUUUGAAGGCGACUCAUGAAAAUCAGCAGCUCAAACGGCAAUGACCACCCCACCCAACAGAGGAUUGAGCAUCA
B6: chr4:57314706:57314707:+_ENSG00000128050_ENST00000264221|hu_mus|hu_hu_hu_mus_True|18_58 (ssRNA)
RNA: GGGAGUUCUACAGUCCGACGAUCCAGAAUUUCAAAAAUAGCUUGUGUGGCAUGACUCAUGAUGUCCACUUCAGUCUGGCCUAUAAGAAGGCCAGCAAAACAGAAUUUUGCAGCAAUCAGCUGUUCCUCAGACCACUGUGGAUCCAACAGAGGAUUGAGCAUCA
B7: chr11:87793471:87793472:-_ENSMUSG00000020483_ENSMUST00000020775|mus_mus|mus_mus_mus_hu_False|1_108 (ssRNA)
RNA: GGGAGUUCUACAGUCCGACGAUCUGGGGGCUGGGGAAAAAGAAUAAGCUGGAUCCCCCACCCCCCCACAUUGUCAACCCUACACGAGAGUUUUGAAGGCGACUCAUGAAAAUCAGCAGCUCAAACGGCAAUGACCACCCACCCCAACAGAGGAUUGAGCAUCA
B8: chr11:87793471:87793472:-_ENSMUSG00000020483_ENSMUST00000020775|mus_mus|mus_mus_mus_hu_False|1_98 (ssRNA)
RNA: B5 RNA with A50G, U54C, U55C, C140A, A141C
B9: chr11:87793471:87793472:-_ENSMUSG00000020483_ENSMUST00000020775|mus_mus|mus_mus_mus_hu_False|58_98 (ssRNA)
RNA: B5 RNA with A50G, U54C, U55C, C82U, A83G
B10: chr11:87793471:87793472:-_ENSMUSG00000020483_ENSMUST00000020775|mus_mus|mus_mus_mus_hu_False|98_98 (ssRNA)
RNA: B5 RNA with A50G, U54C, U55C
B11: chr4:57314706:57314707:+_ENSG00000128050_ENST00000264221|hu_mus|hu_hu_hu_mus_True|1_18 (ssRNA)
RNA: B6 RNA with G78C, G86C, A141G
B12: chr11:87793471:87793472:-_ENSMUSG00000020483_ENSMUST00000020775|mus_mus|mus_mus_mus_hu_False|38_88 (ssRNA)
RNA: B5 RNA with A41G, A44U, U45A, G97U, C99A, G100U, A101U, U103A, C104U, U106A
B13: chr11:87793471:87793472:-_ENSMUSG00000020483_ENSMUST00000020775|mus_mus|mus_mus_mus_hu_False|68_98 (ssRNA)
RNA: B5 RNA with A50G, U54C, U55C, U70G
B14: chr11:87793471:87793472:-_ENSMUSG00000020483_ENSMUST00000020775|mus_mus|mus_mus_mus_hu_False|38_98 (ssRNA)
RNA: B5 RNA with A50G, U54C, U55C, G97U, C99A, G100U, A101U, U103A, C104U, U106A
B15: chrX:16864032:16864033:-_ENSG00000102054_ENST00000404022|hu_hu|FALSE|FALSE (ssRNA)
RNA: GGGAGUUCUACAGUCCGACGAUCCAUGAUGUUAUCCUCAGACACUGAGCAAAUGACCCAAGGCUCAUUGGGGUUCCAGCUAAAAUCUGAAAUCUUAGCAGUGUGUCCUCCAUGAAUAAACAGGAGUUCUGGAGGCCCAUCUUCCAACAGAGGAUUGAGCAUCA

Target: T1, UNK ZnF1-3
Experiment: nsRBNS (natural sequence RNA bind-n-seq); RBNS binding buffer (assumed for nsRBNS): 25 mM Tris pH 7.5, 150 mM KCl, 3 mM MgCl2, 0.01% Triton X-100, 500 ug/ml BSA, 20 U/ml SUPERase-In, 4 C; UNK is unkempt and MSI1 is Musashi-1; names of the RNAs are library labels; protein concentration not given here; high values mean tight binding

| Binder | binding signal |
| --- | --- |
| B1 | 0.567 enrichment R |
| B2 | 0.836 enrichment R |
| B3 | 1.01 enrichment R |
| B4 | 0.924 enrichment R |
| B5 | 3.58 enrichment R |
| B6 | 0.97 enrichment R |
| B7 | 1.72 enrichment R |
| B8 | 3.94 enrichment R |
| B9 | 3.93 enrichment R |
| B10 | 4.07 enrichment R |
| B11 | 0.937 enrichment R |
| B12 | 1.97 enrichment R |
| B13 | 3.54 enrichment R |
| B14 | 4.29 enrichment R |
| B15 | 1.18 enrichment R |
